Results reported in ChEMBL document CHEMBL1157539, “Thousands of chemical starting points for antimalarial lead identification” (Nature, 2010).

system: Plasmodium falciparum; assay: GSK_TCMDC: Inhibition of Plasmodium falciparum Dd2 in whole red blood cells, using parasite LDH activity as an index of growth. Test compounds present at 2uM; assay type: functional

| SMILES | Inhibition |
| --- | --- |
| Cc1cnc2ccc(NS(=O)(=O)c3sc4ccc(Cl)cc4c3C)cc2c1N1CCNCC1.Cl | 0% |
| COc1ccc(Nc2cc(C)nc(Nc3ccc(NC(C)=O)cc3)n2)cc1 | 31% |
| CN1CCC(C(=O)Nc2cccc(-c3ccc(-c4nc5cc(F)ccc5[nH]4)cc3)c2)CC1 | 51% |
| Cc1cc2c(cc1C(F)(F)F)N(C(=O)Nc1ccc(OCCN(C)C)c(C(F)(F)F)c1)CC2.Cl | 23% |
| Cc1cc(=O)[nH]c(-n2nc(C)cc2NC(=O)C2(c3ccc(Cl)cc3)CCCC2)n1 | 97% |
| Nc1cccc(CNCc2ccc(-c3ccc(-c4nc5cc(C(F)(F)F)ccc5[nH]4)s3)cc2)c1.O=C(O)C(F)(F)F | 98% |
| Cc1ccc2nc(-c3ccc(C(=O)NCc4ccc(Cl)c(Cl)c4)cc3)[nH]c2c1C | 26% |
| Cc1cccc2nc(-c3ccc(-c4ccc(CN5CCCC(N)C5)cc4)cc3)[nH]c12.O=C(O)C(F)(F)F (centres undefined) | 100% |
| Cc1nc(-c2nc(NCCc3cnccn3)ncc2-c2ccsc2)sc1C | 40% |
| Cn1cnc2c(Nc3ccncc3)nc(-c3ccc4ccccc4c3)nc21 | 66% |
| O=C(Nc1ccc2c(c1)OCCO2)c1cc(-c2cccnc2)nc2ccc(Cl)cc12 | 27% |
| CNc1ccc(CNCc2cccc(-c3ccc(-c4nc5ccccc5[nH]4)s3)c2)cc1.O=C(O)C(F)(F)F | 77% |
| CC(C)=CCc1c(-c2ccc(O)cc2O)oc2c3c(cc(O)c2c1=O)OC(C)(C)C=C3 [MORUSIN] | 8% |
| O=C(/C=C/c1ccc(Cl)c(Cl)c1)NCCCCCN1CCC(c2c[nH]c3ccc(O)cc23)CC1 | 0% |
